# From PMC4336329 (PLoS ONE, 2015)
# Among all 310,000 compounds or so, about 14,000 (4.5%) showed an effect of 50% or more. The effect is printed as a negative number. Shown is part of a subset that was picked to be rich in strong results.
# Target: human ether-à-go-go-related gene (hERG) potassium channel (human, UniProt Q12809)
# Test: primary screen, population patch clamp on CHO cells stably expressing hERG; higher = less effect of the substance
# 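Further: peak tail current of the secondary pulse compared with the same well before compound.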
# human ether-à-go-go-related gene (hERG) potassium channel, sequence (Q12809 whole entry, looked up): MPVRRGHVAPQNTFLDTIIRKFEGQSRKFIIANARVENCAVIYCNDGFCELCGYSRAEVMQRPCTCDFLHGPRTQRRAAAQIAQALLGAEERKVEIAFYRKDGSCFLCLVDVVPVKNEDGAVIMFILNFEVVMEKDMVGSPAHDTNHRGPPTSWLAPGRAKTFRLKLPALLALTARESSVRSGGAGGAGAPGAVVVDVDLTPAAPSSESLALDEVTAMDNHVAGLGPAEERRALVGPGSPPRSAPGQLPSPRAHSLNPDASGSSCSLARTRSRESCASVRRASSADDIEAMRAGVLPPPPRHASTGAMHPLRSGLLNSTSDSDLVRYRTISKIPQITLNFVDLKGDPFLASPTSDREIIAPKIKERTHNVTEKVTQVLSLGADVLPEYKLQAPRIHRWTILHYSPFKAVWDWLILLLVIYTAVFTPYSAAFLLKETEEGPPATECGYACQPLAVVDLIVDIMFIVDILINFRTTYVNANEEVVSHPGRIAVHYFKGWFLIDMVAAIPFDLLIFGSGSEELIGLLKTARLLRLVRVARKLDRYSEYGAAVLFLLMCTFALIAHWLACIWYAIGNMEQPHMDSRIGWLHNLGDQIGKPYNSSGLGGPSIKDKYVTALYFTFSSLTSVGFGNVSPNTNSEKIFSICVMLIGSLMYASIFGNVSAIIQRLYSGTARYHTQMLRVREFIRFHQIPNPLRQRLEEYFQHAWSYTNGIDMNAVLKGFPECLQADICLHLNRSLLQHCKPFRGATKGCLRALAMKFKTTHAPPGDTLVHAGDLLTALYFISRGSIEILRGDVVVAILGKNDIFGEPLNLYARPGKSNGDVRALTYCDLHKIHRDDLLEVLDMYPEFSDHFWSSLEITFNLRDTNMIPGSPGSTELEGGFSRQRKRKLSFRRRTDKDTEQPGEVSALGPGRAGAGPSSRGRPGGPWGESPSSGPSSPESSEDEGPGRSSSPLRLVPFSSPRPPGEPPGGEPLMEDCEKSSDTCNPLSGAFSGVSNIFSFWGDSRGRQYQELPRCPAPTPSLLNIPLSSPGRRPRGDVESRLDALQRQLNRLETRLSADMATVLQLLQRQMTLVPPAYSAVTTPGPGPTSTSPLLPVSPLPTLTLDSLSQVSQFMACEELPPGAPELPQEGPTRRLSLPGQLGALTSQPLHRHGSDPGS
row,Compound,"hERG current change (%, negative = inhibition) at 10uM [%]"
1,CCC(=O)Nc1cc(C(=O)O)ccc1Sc1ccc(C)cc1,4.85
2,CCOc1ccc(-c2cc(C)[n+](CCN(CC)CC)c(-c3ccc(OCC)cc3)c2)cc1.[O-][Cl+3]([O-])([O-])[O-],-79.3
3,Cc1ccc(-c2nc(CS(=O)CC(=O)NCCCN3CC(C)CC(C)C3)c(C)o2)cc1 (centres unmarked),-19.9
4,Nc1cc(-c2cccc(Br)c2)nn1Cc1ccccc1,-17.2
5,O=C(Nc1ccccc1)Nc1ccc2c(c1)CCC2,29.8
6,O=C(c1nc(SCc2ccc([N+](=O)[O-])cc2)n2ccccc12)C(F)(F)F,-71.1
7,C=CCn1c(SCc2c(C(=O)OC)sc(N)c2C(=O)OC)nnc1-c1ccc(Cl)cc1,-58.1
8,Cc1onc(C(=O)N2CCOCC2)c1[N+](=O)[O-],19.8
9,COc1ccc(CNCCCO)cc1OC,4.57
10,O=S(=O)(c1ccc(OC(F)(F)F)cc1)N1CCC(O)(c2cccc(C(F)(F)F)c2)CC1,-4.35
11,O=C(NCCNc1nccc(C(F)(F)F)n1)c1cccc(C(F)(F)F)c1,-8.47
12,Cc1c(C(=O)NCc2cccnc2)sc2nc(-c3ccccc3)cn12,-55.2
13,CCC1Sc2ccc(S(=O)(=O)CCC(=O)Nc3ccc(NC(C)=O)cc3)cc2NC1=O (centres unmarked),19
14,O=C(N=C1SC2CS(=O)(=O)CC2N1c1ccc(Cl)cc1Cl)C1CC1 (centres unmarked),-7.48
15,Cc1ccc(OCCN2CCN(C(=O)CCC(=O)Nc3nnc(CC(C)C)s3)CC2)cc1,-43.5
16,Cc1cccc(C(=O)N2CCC(n3nnc4cc(F)ccc43)CC2)c1,-34.8
17,CC(C)CNS(=O)(=O)c1cc(C(=O)OCC(=O)N(C)C2CCS(=O)(=O)C2)c(Cl)cc1Cl (centres unmarked),-13
18,O=C(Nc1cccc(-c2ccc(N3CCOCC3)nn2)c1)c1ccc(Cl)cc1,-3.12
19,CCCC(=O)NC(=S)N1CCN(c2ccc([N+](=O)[O-])cc2)CC1,-20.7
20,CN(C)C(=S)NC(=NCc1ccc([N+](=O)[O-])cc1)c1ccccc1,-90.7
21,CCOC(=O)[C@H]1[C@H]2COc3cc(OC)ccc3[C@@H]2N2C(=O)CN(Cc3ccccc3)C(=O)[C@@]12C,-8.34
22,O=[N+]([O-])c1cccc(S(=O)(=O)N/N=C/c2ccc(O)cc2)c1,1.14
23,CC(C)c1ccc(OCc2nc(-c3ccccn3)no2)c(Br)c1,-10.6

row,Compound,"hERG current change (%, negative = inhibition) at 10uM [%]"
1,COC(=O)C1=NN(c2ccc(OC)cc2)C2C(=O)N(c3ccccc3OC)C(=O)C12 (centres unmarked),10.7
2,COc1ccc(C(=O)N/C(=C/c2cccs2)C(=O)NCCCn2ccnc2)cc1OC,-7.14
3,O=C(NN1C(=O)C2C3C=CC(C4CC34)C2C1=O)c1ccccc1Cl (centres unmarked),0.861
4,CC(OC(=O)/C=C/c1ccc2ccccc2n1)C(=O)Nc1ccc(S(N)(=O)=O)cc1 (centres unmarked),19.1
5,O=C(/C=C/c1ccco1)Nc1ccc(N2CCCC2)cc1,10.5
6,COc1cccc(-c2c(C(=O)N/N=C/c3ccoc3)nnn2-c2nonc2N)c1,-9.92
7,COc1cnn(-c2ccccc2)c(=O)c1SCc1ccc(Cl)c(Cl)c1,-21.1
8,Cc1csc2nc(COC(=O)c3ccc(Cl)c([N+](=O)[O-])c3)cc(=O)n12,-63.1
9,Cc1ccccc1-n1c(-c2csc(C)c2C)n[nH]c1=S,17.6
10,Cc1nn(C)c(C)c1NS(=O)(=O)c1ccccc1Cl,4.16
11,O=C(CN1C(=O)NC2(CCCc3ccccc32)C1=O)N1CCN(C(=O)c2ccco2)CC1 (centres unmarked),-34.3
12,COc1ccc(C(=O)C2CCCN(Cc3cccc4c3OCO4)C2)cc1OC (centres unmarked),-73.8
13,CCCc1cc(=O)oc2c(C)c(OCC(=O)Nc3cccnc3)ccc12,-63.6
14,COc1ccc(SC[C@H](Cc2ccccc2)N2CC[C@@H](C)CCC2=O)cc1,-20.1
15,CCc1ccc(NC(=O)CSc2nnc(-c3cccs3)n2CC)cc1,-69.7
16,CCN(c1ccccc1)S(=O)(=O)c1cc(C(=O)OC(C)C(=O)Nc2ccc3c(c2)OCCO3)ccc1C (centres unmarked),14.1
17,Cc1cc(NC(=O)c2cc(-c3ccccc3Cl)nc3ccccc23)no1,-0.229
18,Cc1ccc(S(=O)(=O)c2cc3c(=O)n4ccccc4nc3n(CCCN3CCOCC3)c2=N)cc1C,-36.8
19,CCOc1ccccc1N(CC(=O)NC1CCCCC1)C(=O)CCC(=O)Nc1cc(C)ccn1,3.35
20,COc1cccc2cc(C(=O)N3CCN(C(=O)c4ccccc4)CC3)c(=O)oc12,7.71
21,N=c1c2c(-c3ccccc3)c(-c3ccccc3)n(Cc3ccco3)c2ncn1Cc1ccco1,-71.2
22,CSc1ccc(CNCC2CCCO2)cc1.Cl (centres unmarked),2.99
23,Cl.O=[N+]([O-])c1ccccc1/C=N/NC1=NCCCCC1,-39.3

row,Compound,"hERG current change (%, negative = inhibition) at 10uM [%]"
1,CCC1Oc2ccccc2N(CC(=O)NCCCN2CCOCC2)C1=O (centres unmarked),-4.71
2,S=C(NCCc1ccccc1)N1CCN(C2CCCCC2)CC1,-63.4
3,CCCCN(CC)Cc1c(C)[nH]c2ccccc2c1=O,-20.7
4,O=C(c1ccc(Cl)c(S(=O)(=O)N2CCCCC2)c1)N1CCCC1,-7.02
5,CCN(Cc1ccncc1)C(=O)c1cccs1,2
6,N#Cc1cc([N+](=O)[O-])ccc1N1CCCC1,-38
7,O=C(Nc1cccnc1Cl)c1cc([N+](=O)[O-])ccc1Cl,9.09
8,CCc1cccc(NC2c3ccccc3C(=O)N2c2cccnc2)c1 (centres unmarked),-10.2
9,O=C(NCCO)c1cc2ccccc2c(=O)s1,6.96
10,CC(=O)NC(Cc1cc(C)ccc1C)C(=O)N1CCN(C(=O)c2ccc(Br)cc2)CC1 (centres unmarked),-71.8
11,CC(=O)c1c(CC(=O)O)[nH]n(-c2nc3ccccc3s2)c1=O,3.17
12,Cc1[nH]nc2c1C1(C(=O)Nc3ccc([N+](=O)[O-])cc31)C(C#N)=C(N)O2 (centres unmarked),24.9
13,CCCCn1c(N)c(N(CCOC)C(=O)c2cc(S(=O)(=O)N3CCOCC3)ccc2F)c(=O)[nH]c1=O,16.1
14,O=C(O)CCSc1nnc(-c2ccccc2)n1-c1ccccc1,-3.32
15,CCOC(=O)N1CCN(C(=O)CSc2nnc(COc3ccc(Cl)cc3)o2)CC1,-37.8
16,CCSC1=C(C#N)C(c2cccc(O)c2)CC(=O)N1 (centres unmarked),2.7
17,O=C(CSCc1ccccn1)Nc1ccccc1,1.85
18,CCCSc1nnc(CNS(=O)(=O)c2ccc(C)cc2)n1C,8.4
19,CC(=O)Nc1nc(C)c(Oc2ccc(C)cc2)c(=O)[nH]1,-1.03
20,COc1ccc(-c2cc(C)no2)cc1S(=O)(=O)NCCCN(C)Cc1ccccc1,-29.9
21,COc1ccc(C(=O)Nc2nc(C)c(C(C)=O)s2)cc1S(=O)(=O)N1CCOCC1,0.765
22,CCOC(=O)c1c(-c2ccc(C)cc2)csc1NC1=NS(=O)(=O)c2ccccc21,-1.41
23,COc1cc(C(C(=O)NC(C)(C)C)N(Cc2ccccc2)C(=O)c2cnccn2)cc(OC)c1OC (centres unmarked),5.8

row,Compound,"hERG current change (%, negative = inhibition) at 10uM [%]"
1,CCN(CC(=O)NCc1cccs1)C(=O)CCc1c[nH]c2ccccc12,-17.6
2,COc1ccc(S(=O)(=O)NCc2cc(=O)n(C)c(=O)n2C)cc1C,22.6
3,COCCn1nnnc1C(C(C)C)N(Cc1cccnc1)Cc1cc2cc(OC)ccc2[nH]c1=O (centres unmarked),-29.3
4,CCc1cccc(OCCCCN(CC)CC)c1,-37.9
5,COc1ccc(N2CCN(C3CC(=O)N(C)C3=O)CC2)cc1 (centres unmarked),17.4
6,CN(CC(=O)Nc1ccc(C#N)cc1)Cc1ccc(Cl)cc1,-68.6
7,COc1ccc(NC(C)=O)c(C)c1,18.2
8,Cc1cc(OCC(=O)OCC(=O)NC2CCCCC2C)ccc1Cl (centres unmarked),0.466
9,Cc1ccc(C2CC(c3ccc(NS(C)(=O)=O)cc3)=NN2C(=O)c2ccco2)cc1 (centres unmarked),-78.5
10,CC(Oc1ccc(-c2ccccc2)c(F)c1)c1ccn(S(=O)(=O)c2ccc(F)cc2)n1 (centres unmarked),16
11,CCOC(=O)C1CCN(C(c2ccccn2)c2c(C)[nH]c3ccccc23)CC1 (centres unmarked),-19.8
12,CCCn1c(=N)n(CCOc2ccc(OC)cc2)c2ccccc21,-59.5
13,Cc1c(NC(=O)C(C)N(c2ccccc2)S(C)(=O)=O)c(=O)n(-c2ccccc2)n1C (centres unmarked),18.7
14,Cl.OC(COc1cccc(OCC(O)CN2CCOCC2)c1)CN1CCOCC1 (centres unmarked),7.41
15,O=C(O)C1=C[C@H](c2ccc(F)cc2)C[C@H](OCc2ccc(CO)cc2)O1,4.49
16,C=CCn1c(-c2cccs2)nc2ccccc21,3.12
17,COc1ccccc1N1CCN(C2CCN(C(=O)COc3ccccc3)CC2)CC1,-25.4
18,Cc1ccc(C(=O)Nc2cccc(C(F)(F)F)c2)cc1Nc1ncnc2nc[nH]c12,-60.2
19,COc1ccc(C2NC(C(=O)O)CS2)cc1COCC(F)(F)F (centres unmarked),3.38
20,CCC1=[N+](CC(=O)c2ccc(Br)cc2)CCn2c(C)ccc21.[Br-],-6.76
